Pf growth 96h: inhibits malaria parasite growth, 96 h. P. falciparum luciferase reporter growth, 96 h. Potency, µM (titrated, usually from 28.7 µM), without a hit: top-dose activity change, negative = inhibition, hits mostly inhibitors. hit rate 6.9% among 320,000; also: % is scaled to controls: 0 for no effect and ±100 for the full control effect
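P. falciparum expressing integrated firefly luciferase grown in erythrocytes (2% hematocrit, 0.05% parasitemia final) with compounds for 96 hours at 37 C, 5% CO2. Growth inhibition read as loss of luminescence after adding luciferase detection reagent.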
AMA1 RON2 block: inhibitors of Plasmodium falciparum AMA1-RON2 interaction; Potency, µM (highest dose often 58.2 µM), inactives show at the top dose activity change, negative = inhibition, hits mostly inhibitors; AlphaScreen AMA1-biotinylated RON2 peptide binding; hit rate 0.2% among 360,000;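 also: 0% = vehicle wells and -100% = peptide control; nearly all actives have a fitted effect of over 45% in size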
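AMA1 (3D7) with his tag at 25 nM final met compounds first, then biotinylated RON2 peptide at 25 nM; detection used donor plus acceptor beads, 10 µg/mL apiece, read by AlphaScreen after 30 min at room temperature.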
SARS PLpro yeast: SARS-CoV PLP inhibition in yeast | S. cerevisiae expressing SARS-CoV PLpro, growth rescue | Potency, µM (highest dose often 32.9 µM), for inactives: at the top dose activity, positive = growth rescue, most hits filed as activators | hit rate 0.19% among 330,000 | AID 485353; calls by dose curve; also: 0% is about no effect; nearly all actives have a fitted effect of over 55% in size
Pf growth 48h: P. falciparum growth inhibition at 48 hours (one generation); P. falciparum luciferase growth in erythrocytes, 48 h; Potency, µM (doses to about 28.7 µM), inactives show at the top dose activity change, negative = inhibition, most hits filed as inhibitors; hit rate 5.9% among 310,000; AID 504832; also: % is scaled to controls: 0 for no effect and ±100 for the full control effect
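Here the parasites carry a stable luciferase gene and grow inside erythrocytes in Albumax-based RPMI medium with compound for one erythrocytic cycle. Activity is scored as loss of luminescent signal.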
Starred values were filed as active, the others as inactive; ? = inconclusive; . = not tested or not shown; [ ] = another dose, or the depositor's remark. A selection: hits, their analogues and other compounds. The true share with any hit is near 9.4%. Unless noted, calls follow the shape of the dose curve; as a rule, active = well fitted curve in the direction sought with a large enough effect; inconclusive = small, poorly fitted or top-dose-only effect, or another doubt; inactive = no such curve, though single readings can be large; an effect the other way counts as inactive or inconclusive. Potency is read from the fitted curve at half-maximal effect.

SMILES	Pf growth 96h	AMA1 RON2 block	SARS PLpro yeast	Pf growth 48h
C[C@H](CO)N1C[C@H](C)[C@H](CN(C)C(=O)Nc2ccc(C(F)(F)F)cc2)Oc2ncc(-c3cccnc3)cc2C1=O	.	0.8%	.	.
O=[N+]([O-])c1cccnc1Oc1ccc(F)cc1	?	10.0%	0.2%	9.1%
CCCOP(=O)(c1ccc(N(C)C)cc1)C(Nc1ccccc1)c1ccc(N(C)C)cc1 (centres undefined)	8.28µM*	-15.4%	-2.1%	2.62µM*
COc1ccc(S(=O)(=O)N2CCOCC2)cc1NC(=O)COC(=O)CCS(=O)(=O)c1ccc(C)cc1	.	-1.1%[11.6 µM]	.	.
Cc1sc2ncnc(NCc3ccco3)c2c1C	9.28µM*	-7.4%	-4.3%	-5.5%
COc1ccc(Cl)cc1S(=O)(=O)Nc1ccncc1	0.0%	-2.0%	-0.1%	0.5%
CC(C)OC(=O)CSc1nc2cccnc2n1C1CCCCC1	5.9%	0.3%	-3.3%	?
COc1ccc(OC)c(NC(=O)CN(Cc2ccc(F)cc2)C2CCCCC2)c1	?	?	-4.8%	4.65µM*
CS(=O)(=O)N1CCc2cc(-c3csc(NC(=O)Cc4cccs4)n3)ccc21	97.1%	-11.1%	-0.4%	-23.2%
Cn1cc(C(=O)N/N=C/c2cc(Br)cs2)c2ccccc21	?	.	2.2%	50.0%
O=C(CCl)Nc1cc(SCC(O)CO)cc([N+](=O)[O-])c1 (centres undefined)	-20.9%	-4.1%	3.7%	?
COc1ccc(-c2noc(N3CCC(C(=O)NCCCN4CCC(C)CC4)CC3)n2)cc1	?	2.1%	3.9%	6.8%
Nc1cc(C(=O)O)c(N)c2c1C(=O)c1ccccc1C2=O	?	17.8µM*	-6.3%	?
CCCOc1ccccc1C1NC(=O)NC(C)=C1C(=O)OCCOC (centres undefined)	.	-4.6%	2.2%	-5.4%
CCCCNc1nnc(SCC(=O)N2CCN(S(=O)(=O)c3ccc4ccccc4c3)CC2)s1	5.22µM*	2.3%	24.7%	.
Cc1ccccc1NC(=O)CN1CCOCC1	?	-8.9%	8.1%	25.6%
CCSc1nnc(-c2cnn(-c3ccccc3)c2-n2cccc2)n1C	.	-3.7%	-2.1%	10.4µM*
CC(C)CNS(=O)(=O)c1ccc(CCC(=O)Nc2ccc3c(c2)OCO3)cc1	4.15µM*	-3.7%	3.0%	-6.6%
Cc1ccc(C(=O)N2CCN(Cc3ccc4c(c3)OCO4)CC2)c(Cl)c1	?	-0.9%	8.9%	-10.3%
CN(C)c1ccc(-c2csc(C(C)(O)c3cccc(F)c3)n2)cc1 (centres undefined)	.	15.8µM*	.	.
Cc1ccccc1-n1ncc2c1CC(C)(C)CC2NC(=O)C1=CC(=O)CC(C)(C)O1 (centres undefined)	9.28µM*	13.7%	-3.4%	?
CN(CCCNC(=O)CSc1cc(=O)n(C)c2ccc(Cl)cc12)Cc1ccccc1	-6.0%	4.1%	3.0%	-7.4%
CCN(CC)S(=O)(=O)c1ccc(N2CCOCC2)c(NC(=O)COc2ccccc2C)c1	2.94µM*	-3.5%	-0.7%	1.85µM*
O=C1c2ccccc2CN1c1ccccc1	4.15µM*	-6.0%	-7.0%	95.9%
O=c1c(Cc2ccc(F)cc2)c(O)ccn1C1CC1	-13.3%	0.2%	-7.8%	5.22µM*
CC(C)(C)c1cc(NC(=O)c2ccc(OC3CCCC3)cc2)no1	11.7µM*	-8.1%	8.5%	11.7µM*
CN(C(=S)NC(=O)c1ccc(F)cc1)C1CCCCC1	?	91.6%	5.7%	?
CCC[C@@H]1C[C@@H](C(=O)N[C@H]([C@@H](C)O)[C@H]2O[C@H](SC)[C@H](O)[C@@H](O)C2O)N(C)C1 (some centres undefined)	0.131µM*	-13.4%	-0.3%	0.0415µM*
Cc1ccc(-c2csc(C(O)c3ccccc3)n2)cc1C (centres undefined)	.	1.5%	.	.
O=C(NC1CCCCC1)C(c1ccc2ncccc2c1)N(Cc1ccc(F)cc1)C(=O)c1ccc2c(c1)OCCO2 (centres undefined)	10.4µM*	0.7%	-3.0%	?
